The values below come from PubChem BioAssay AID720596 (The Scripps Research Institute Molecular Screening Center, 2013).

In all, about 370,000 compounds went through this assay and about 1,600 (0.43%) were called active. No stated cut-off is given here; in the data, active means inhibition above about 24%; inactive means the rest. This excerpt belongs to a sample that is enriched for actives.

In this test the target is Major prion protein (Homo sapiens) (UniProt P04156). Kind of test: inhibitors of human cell surface prion protein PrPC, primary screen, cell-based, TR-FRET (AID 720596). Further: 0% = median of the test wells and 100% = reference compound wells. The conditions noted are these: TR-FRET read-out, at 13.8 µM, hits give high values. Background: In TR-FRET formats the signal depends on donor and acceptor labels being close together.
Regarding `CC(C)N(C(=O)CSc1nc(COc2ccccc2)nc2ccccc12)C(C)C`, the inhibition was 12.9% (inactive).
As for `FC(F)(F)c1cccc(NC(=S)OC2CCC23CCC(c2ccccc2)CC3)c1` (configuration not stated), the inhibition was 24.4% (active).
Take `O=C(CN1C(=O)C2C3C=CC(C3)C2C1=O)Nc1nc(-c2ccccn2)cs1` (configuration not stated): the inhibition is 2.72% (inactive).
As for `CCC(=O)N1c2ccccc2NC2=C(C(=O)CCC2)C1c1ccco1` (configuration not stated), the inhibition was -1.24% (inactive).
Next, `Cc1ccc(C(=O)Nc2ccccc2-c2ccccc2)cc1S(=O)(=O)Nc1ccccc1`: 25.5% (active).
As to `Cc1cccc(NC(=O)c2cc3c(C)nn(-c4ccccc4)c3s2)c1`, the inhibition is -2.71% (inactive).
`CSc1ncccc1C(=O)NCc1ccccc1Cl`: the inhibition was -4.63% (inactive).
With `COc1ccc2c(CC(=O)OCC(=O)Nc3ccccc3[N+](=O)[O-])coc2c1`, the inhibition was -12.7% (inactive).
Turning to `O/N=C(\C[n+]1ccccc1)c1ccc(Br)cc1`, the inhibition is 6.16% (inactive).
Turning to `COc1cc(F)ccc1-c1cc(C(=O)NCC2CCCCC2)[nH]n1`, the inhibition is 9.68% (inactive).
In the case of `Cc1ccnc(NC(=O)C2CCN(S(=O)(=O)c3c(C)c(C)cc(C)c3C)CC2)c1`, the inhibition is 28.1% (active).
Regarding `CC1=C(C(=O)Nc2cccc(C(=O)NCC(C)c3ccccc3)c2)SCCO1` (configuration not stated), the inhibition was 12.5% (inactive).
The figure for `O=S(=O)(c1ccccc1)N(Cc1cccc(F)c1)c1ccccc1` is 7.38% (inactive); for `Cc1ccc(Cc2cncc(O)c2)cc1S(=O)(=O)O` it is -7.2% (inactive).
Next, `Cc1ccsc1C(=O)OCC(=O)Nc1cccc(F)c1`: 25.2% (active); `CCOC(=O)[C@]12CCCC=C1N(Cc1ccc(OC)cc1)C(=O)[C@@H]2CC(=O)NCc1cccs1`: 6.08% (inactive).
As for `Cc1cc2oc3ccc(NCCC4CCCN4C)cc3c(=O)c2cc1C` (configuration not stated), the inhibition is -13.5% (inactive).
`COC(=O)Cc1[nH]n(-c2nc3ccccc3s2)c(=O)c1C(C)=Nc1ccc(OC)cc1`: the inhibition is 32.6% (active).
As to `O=C(N/N=C/c1c(O)n(C2CC2)c(=S)[nH]c1=O)c1ccccc1`, the inhibition was -3.29% (inactive).
`Nc1[nH]c(C(=O)c2ccc(Br)cc2)c(-c2ccc3c(c2)OCO3)c1C(=O)NCCc1c[nH]c2ccccc12`: the inhibition was -5.16% (inactive).
Turning to `O=C(/C=C/c1ccc([N+](=O)[O-])o1)NNC(=O)c1ccc(F)cc1`, the inhibition was 64.7% (active).
The figure for `CC(C)(C)NC(=O)c1cccc(NC(=O)Cc2ccc(Br)cc2)c1` is 11% (inactive).
The figure for `CCc1c(N=O)c(-c2ccccc2)n(O)[n+]1[O-]` is -1.69% (inactive).
In the case of `CC1(C)CC(=O)C(C=NCc2cccnc2)=C(O)C1`, the inhibition was 6.76% (inactive).
Turning to `CN1/C(=C\C=C2\N=C(c3ccc(F)cc3)OC2=O)C(C)(C)c2ccccc21`, the inhibition was 9.17% (inactive).
Next, `Cc1cc2ccccc2n1CCNC(=O)COc1ccc2ccccc2c1`: 45.2% (active).
Regarding `CN(Cc1c(F)cccc1Cl)S(=O)(=O)c1cccs1`, the inhibition is -6.92% (inactive).

By inhibition is commonly meant the drop in the measured response relative to a control, in per cent.
